A549 tox: counter-screen for Nrf2 inhibitors: cytotoxicity in A549 cells | Potency, µM (titrated, usually from 46 µM), most hits filed as inhibitors | actives 0.16% (n = 390,000) | AID 504648 | A549 ARE-Fluc cells, CellTiter-Fluor viability, 18-24 h
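A549 ARE_Fluc cells in 5% FBS OPTI-MEM were exposed to compounds in concentration-response for 18-24 h at 37 deg C. Viability was read by CellTiter-Fluor fluorescence (Ex 405/Em 525) after 30 min, before the luciferase read.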
Nrf2 inh: inhibitors of Nrf2 signaling | A549 ARE-Fluc reporter, luciferase luminescence, 18-24 h | Potency, µM (series often up to 46 µM), actives largely listed as inhibitors | actives 2.1% (n = 360,000); note: nearly all actives have a fitted effect of over 60% in size
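A549 ARE_Fluc cells (5000/well, 5% FBS OPTI-MEM) pre-incubated 2 h, then treated with compounds 18-24 h at 37C/5% CO2 in concentration-response. CellTiter-Fluor viability read first; BugLite luciferase luminescence after 15 min at room temperature gives Nrf2 activity.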
Mito fusion yeast: inhibitors of mitochondrial division or activators of mitochondrial fusion. S. cerevisiae fusion-defective mutant growth rescue, CellTiterGlo 48 h. Potency, µM (highest dose often 46.1 µM), hits mostly activators. actives 0.23% (n = 320,000); note: nearly all actives have a fitted effect of over 45% in size
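Luminescent cell viability in 1536-well qHTS format served as the measure of rescued growth in ts fusion-mutant S. cerevisiae cultured on non-fermentable YPEG for 48 hours at 37C.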
TrxR1 substrate: rat thioredoxin reductase 1 substrate activity; purified TrxR1 substrate turnover, NADPH consumption readout; Potency, µM (series often up to 114 µM); actives 0.01% (n = 390,000); AID 588456; note: nearly all actives have a fitted effect of over 50% in size
Target sequence (O89049 whole entry, looked up): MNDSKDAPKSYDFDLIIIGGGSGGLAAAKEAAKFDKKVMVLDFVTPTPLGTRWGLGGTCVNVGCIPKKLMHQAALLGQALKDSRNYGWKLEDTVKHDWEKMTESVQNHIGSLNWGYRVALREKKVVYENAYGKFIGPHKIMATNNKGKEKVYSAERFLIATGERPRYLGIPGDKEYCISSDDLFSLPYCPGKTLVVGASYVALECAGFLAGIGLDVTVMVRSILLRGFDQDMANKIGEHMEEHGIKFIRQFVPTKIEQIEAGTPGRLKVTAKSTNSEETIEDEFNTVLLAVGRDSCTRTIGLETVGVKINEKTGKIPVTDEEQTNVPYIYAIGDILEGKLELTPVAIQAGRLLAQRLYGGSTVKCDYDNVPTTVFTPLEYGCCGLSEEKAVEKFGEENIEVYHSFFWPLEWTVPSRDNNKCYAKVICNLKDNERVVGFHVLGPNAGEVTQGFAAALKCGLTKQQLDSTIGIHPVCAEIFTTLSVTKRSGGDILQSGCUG
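Rat TrxR1, dispensed at 90 nM, was prereduced with 400 uM NADPH (final) for 5 min at ~22 deg C, then incubated with compound 15 min before 400 uM selenite. A first-read NADPH fluorescence drop versus no-compound background flagged substrates.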
IDH1 R132H inh: human IDH1 R132H inhibition. IDH1-R132H enzyme, NADPH consumption, diaphorase/resazurin fluorescence. Potency, µM (doses to about 76.6 µM), actives largely listed as inhibitors. AID 602179. actives 0.093% (n = 390,000); note: nearly all actives have a fitted effect of over 65% in size
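IDH1-R132H (0.5 ug/mL) preincubated 30 min with compound, then NADPH (0.016 mM) and alpha-KG (2 mM) added; 80 min at RT, pH 7.5. Remaining NADPH coupled via diaphorase/resazurin to fluorescence (540/590 nm); concentration-response curves normalized to no-enzyme control.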
TrxR1 inh: inhibitors of rat thioredoxin reductase 1; recombinant rTrxR1, NADPH fluorescence consumption, selenite substrate; actives 1% (n = 390,000); Potency, µM (highest dose often 114 µM), hits mostly inhibitors; note: nearly all actives have a fitted effect of over 65% in size
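Rat TrxR1 (90 nM in the dispensed reagent) was pre-reduced with 400 uM NADPH for 5 min at room temperature, then incubated with compound for 15 min. After 400 uM selenite was added, NADPH fluorescence (Ex 340/Em 450 nm) was followed for 8 min.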
Hits are given with their value; – = inactive; ? = inconclusive; · = not tested or not shown. This is a sample that favours compounds with a hit; in the whole collection about 3.1% have one here. Calls come from the whole dose curve; as a rule, active = well fitted curve in the direction sought with a large enough effect; inconclusive = small, poorly fitted or top-dose-only effect, or another doubt; inactive = no such curve, though single readings can be large; an effect the other way counts as inactive or inconclusive.

SMILES	A549 tox	Nrf2 inh	Mito fusion yeast	TrxR1 substrate	IDH1 R132H inh	TrxR1 inh
COC(=O)c1cc(C(=O)OC)cc(N2C(=O)CC(Sc3nc(C)cc(C)n3)C2=O)c1 (stereo not drawn)	–	–	–	–	–	–
CC(c1ccco1)N(C)c1ncnc2ccc(-c3ccc4c(c3)OCO4)cc12 (stereo not drawn)	–	–	·	·	·	·
O=C1Nc2cccnc2N(C(=O)CCl)c2ccccc21	–	?	–	–	–	13µM
O=C1CCCc2[nH]c(=O)c(C(=O)NCc3ccccc3)cc21	·	·	·	–	·	–
Cc1cccc(C)c1OCC(=O)Nc1cccc(S(=O)(=O)N2CCCC2)c1	–	15µM	–	–	–	–
COc1cc2nc(N3CCNCC3)nc(N)c2cc1OC	–	–	–	–	–	79µM
CCOC(=O)c1c(C)oc2nc(C)nc(NCCc3ccc(OCC)cc3)c12	–	23µM	·	–	–	–
O=C(O)c1ccc2c(c1)C(=O)N([C@H](Cc1ccc(O)c(O)c1)C(=O)O)C2=O	–	–	–	·	·	·
Cc1nc2ccn(Cc3cccnc3)c(=O)c2cc1C(=O)N1CCN(c2ccccc2)CC1	–	–	·	–	–	–
O=C(CNC(=S)N(Cc1ccccc1)Cc1ccccc1F)NCc1ccc(Cl)cc1	?	26µM	–	–	–	–
Cc1ccc(NC(=O)c2ccc(CNS(=O)(=O)c3ccc4c(c3)C(C)(C)C(=O)N4C)cc2)cc1C	–	18µM	·	–	–	–
Cc1ccc(-c2nc3nc(C)cc(Nc4ccccc4O)n3n2)cc1	–	·	·	–	–	–
O=C(COC(=O)CNC(=O)c1ccccc1)Nc1cc(C(F)(F)F)ccc1Cl	–	–	·	·	·	·
Cc1ccc(S(=O)(=O)N2C[C@@H]3[C@H]4CC[C@H](C4)[C@@H]3[C@@H](C)[C@H]2c2ccco2)cc1	–	20.6µM	·	–	–	–
C=CCn1c(SCC(=O)N2CCN(c3ccc(F)cc3)CC2)nnc1-c1ccco1	–	18µM	–	–	–	–
COc1ccc(CCNCC(=O)Nc2ccc(C)c(S(=O)(=O)N(C)C)c2)cc1	–	–	–	–	–	–
COc1ccccc1NC(=O)c1ccc(NC(=O)c2cc3c(s2)CCC3)cc1	–	23.1µM	–	–	–	–
O=C(Nc1ccc([N+](=O)[O-])cc1Cl)c1ccccc1O	?	23µM	·	–	·	?
Cc1ccc(C(=O)Nc2cccc(S(=O)(=O)N3CCCCC3)c2)cc1S(=O)(=O)N1CCOCC1	–	7.31µM	·	–	–	–
Cc1ccc(S(=O)(=O)Nc2cccc3c2O[C@H](CN(C)C(=O)Nc2ccc(C(F)(F)F)cc2)[C@@H](C)CN([C@H](C)CO)C3=O)cc1	–	18µM	·	–	–	–
C=C1C=C(C)n2ncc(C(=O)NCCCCCC)c2N1	·	·	·	–	·	–
CN(C)c1ccc(-c2noc(C3CC(=O)N(c4ccc5c(c4)OCCO5)C3)n2)cc1 (stereo not drawn)	–	–	·	–	–	–
CN1C(=O)C(O)(CC(=O)/C=C/c2ccco2)c2cc(Br)ccc21 (stereo not drawn)	–	?	–	–	–	16µM
CCN1CCN(C(c2ccccc2Cl)c2c(O)cc(C)n(Cc3ccco3)c2=O)CC1 (stereo not drawn)	–	·	·	–	–	8.9µM
CCOCCCNC(=S)N1CCN(c2nc(-c3ccc(F)cc3)cs2)CC1	–	16µM	–	–	–	–
SMILES	A549 tox	Nrf2 inh	Mito fusion yeast	TrxR1 substrate	IDH1 R132H inh	TrxR1 inh
CC(=O)OCCCNc1cc(Sc2ccc(C)cc2)c2nonc2c1[N+](=O)[O-]	?	–	–	–	–	11µM
O=C(c1ccccc1)C(CN1CCCCC1)c1ccccc1 (stereo not drawn)	–	?	·	–	–	25µM
Cc1nc2c(-c3ccc(F)cc3)c(C)nn2c(C)c1CCC(=O)NC(C)CCc1ccco1 (stereo not drawn)	–	?	–	–	?	79µM
CSc1nnc(NC(=O)c2cc(=O)c3cc(C)c(C)cc3o2)s1	–	–	·	–	–	–
CNC(CC(=O)c1ccc([N+](=O)[O-])cc1)C(Cl)(Cl)Cl (stereo not drawn)	–	?	–	?	–	0.63µM
CC(=O)N1CCC(C(=O)Nc2nnc(C(C)C)s2)CC1	–	–	·	–	·	–

Source: PubChem (National Center for Advancing Translational Sciences (NCATS))
